Experimental data taken from PubChem BioAssay AID1932 (Vanderbilt High Throughput Screening Facility, 2009).
Active and inactive are the calls of the source. How the calls were made is not given here.

Target: Muscarinic acetylcholine receptor M1 (Rattus norvegicus) (UniProt P08482)
Assay: rat M1 acetylcholine curve fold-shift by analogs, SAR follow-up, selectivity assay for M4 PAM project, cell-based, ACh fold-shift, calcium mobilization (AID 1932)
Conditions: rM1-expressing cells, ACh CRC fold-shift; series mostly up to 1 µM; ACh response, % max: at the top concentration

Muscarinic acetylcholine receptor M1 (Rattus norvegicus), sequence (P08482 whole entry, looked up): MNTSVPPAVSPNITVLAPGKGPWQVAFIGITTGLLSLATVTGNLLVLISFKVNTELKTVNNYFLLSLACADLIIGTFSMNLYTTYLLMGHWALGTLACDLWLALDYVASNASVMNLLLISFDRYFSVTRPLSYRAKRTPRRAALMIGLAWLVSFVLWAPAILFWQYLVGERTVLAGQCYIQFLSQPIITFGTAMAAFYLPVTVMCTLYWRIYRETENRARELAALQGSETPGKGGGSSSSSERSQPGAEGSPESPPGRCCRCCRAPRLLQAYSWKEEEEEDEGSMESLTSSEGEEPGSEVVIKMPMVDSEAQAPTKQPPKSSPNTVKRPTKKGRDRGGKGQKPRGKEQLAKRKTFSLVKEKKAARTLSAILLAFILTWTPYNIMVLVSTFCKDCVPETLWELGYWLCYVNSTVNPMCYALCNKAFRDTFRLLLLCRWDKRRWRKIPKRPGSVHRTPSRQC

ACh response, % max, inactive:
Cc1cc(OCCN2CCOCC2)nc2sc(C(=O)NC(C)(C)C)c(N)c12 93.7, Cc1cc(OCc2ccncc2)nc2sc(C(=O)NCc3cc(F)ccc3F)c(N)c12 92.8, Cc1cc(OCc2ccncc2)nc2sc(C(=O)NCc3cccc(F)c3F)c(N)c12 92.3, COc1ccc(CNC(=O)c2sc3nc(OCc4ccncc4)cc(C)c3c2N)cc1 96.3
